This passage reports outcome and AC50 results from PubChem BioAssay (EPA / NIEHS).

SMILES strings stand for the structures. Calls of active or inactive are those of the source. Rule for the calls: active = hit-call score of the fitted dose curve at least 0.9, where 1 is the maximum; inactive = score below 0.9.

Read-out in experiment [1]: Thrombomodulin, THBD (gene 7056)
The experiment can be described thus: BSK_CASM3C_Thrombomodulin: BioMAP Diversity Plus: CASM3C Assay for Thrombomodulin Biomarker Activity (AID 2283051).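 Note: thrombomodulin protein level measured by ELISA 24 h after dosing.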 Conditions: primary human coronary artery smooth muscle cells; actives raise or lower the signal.

Read-out in experiment [2]: Tissue Factor, F3 (gene 2152)
Description: BSK_CASM3C_TissueFactor: BioMAP Diversity Plus: CASM3C Assay for Tissue Factor Biomarker Activity (AID 2283052).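 Note: cell surface tissue factor protein level read by ELISA.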 As to conditions: primary human coronary artery smooth muscle cells; actives raise or lower the signal.

Read-out in experiment [3]: Interferon-gamma inducible Protein 10 (IP10), CXCL10 (gene 3627)
Description: BSK_hDFCGF_IP10: BioMAP Diversity Plus: hDFCGF Assay for Interferon-gamma inducible Protein 10 (IP10) Biomarker Activity (AID 2283053). As to conditions: primary human foreskin fibroblasts; actives raise or lower the signal. In outline:
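Primary human foreskin fibroblasts exposed to chemicals for 24 h. IP-10 measured by ELISA; changes fitted bidirectionally against DMSO baseline.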

Read-out in experiment [4]: Urokinase-type plasminogen activator receptor (uPAR), PLAUR (gene 5329)
The experiment can be described thus: BSK_CASM3C_uPAR: BioMAP Diversity Plus: CASM3C Assay for Urokinase-type plasminogen activator receptor (uPAR) Biomarker Activity (AID 2283054).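 Note: cell-surface uPAR protein level quantified by ELISA.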 Conditions: primary human coronary artery smooth muscle cells; actives raise or lower the signal.

Read-out in experiment [5]: Vascular cell adhesion molecule 1 (VCAM1), VCAM1 (gene 7412)
Description: BSK_CASM3C_VCAM1: BioMAP Diversity Plus: CASM3C Assay for Vascular cell adhesion molecule 1 (VCAM1) Biomarker Activity (AID 2283055).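 Note: VCAM-1 protein level quantified by ELISA on the cells.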 As to conditions: primary human coronary artery smooth muscle cells; actives raise or lower the signal.

Read-out in experiment [6]: Collagen III, COL3A1 (gene 1281)
Description: BSK_hDFCGF_CollagenIII: BioMAP Diversity Plus: hDFCGF Assay for Collagen III Biomarker Activity (AID 2283056). Conditions: primary human foreskin fibroblasts; actives raise or lower the signal. An outline of the steps:
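hDFCGF primary human dermal fibroblasts; 24 h chemical exposure; collagen III by ELISA; bidirectional curve fit vs DMSO baseline (gain or loss of signal).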

Read-out in experiment [7]: Epidermal growth factor receptor (EGFR), EGFR (gene 1956)
The experiment can be described thus: BSK_hDFCGF_EGFR: BioMAP Diversity Plus: hDFCGF Assay for Epidermal growth factor receptor (EGFR) Biomarker Activity (AID 2283057). Conditions: primary human foreskin fibroblasts; actives raise or lower the signal. An outline of the steps: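 Primary human foreskin fibroblasts (hDFCGF system), sampled 24 h after dosing; EGFR quantified by ELISA. Bidirectional fit relative to DMSO baseline; SRB total-protein staining in parallel cultures for cytotoxicity.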

Experiment [8] is described as follows: BSK_hDFCGF_Proliferation: Cell Proliferation Assessment in the BioMAP Diversity Plus: hDFCGF Assay (AID 2283059).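 Note: curves fitted for both rise and fall of signal versus DMSO baseline.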 Conditions: primary human foreskin fibroblasts. An outline of the steps: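 This proliferation readout used SRB total-protein staining of human foreskin fibroblasts […], normalized to DMSO with bidirectional curve fitting.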
Read-out in experiment [9]: Macrophage colony-stimulating factor (MCSF), CSF1 (gene 1435)
The experiment can be described thus: BSK_hDFCGF_MCSF: BioMAP Diversity Plus: hDFCGF Assay for Macrophage colony-stimulating factor (MCSF) Biomarker Activity (AID 2283060). As to conditions: primary human foreskin fibroblasts; actives raise or lower the signal. An outline of the steps: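 ELISA read-out of M-CSF in human dermal foreskin fibroblast cultures, 24 h after chemical dosing; gain or loss of signal fitted bidirectionally relative to DMSO baseline.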

Experiment [10] is described as follows: BSK_hDFCGF_SRB: Viability Assessment in the BioMAP Diversity Plus: hDFCGF Assay (AID 2283061).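 Note: cells exposed to compound for 24 h before the read.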 Conditions: primary human foreskin fibroblasts. In outline:
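Primary human foreskin fibroblasts; 24 h post-dose; fixed 10% TCA, stained 0.1% SRB, A560 read; total protein as overt cytotoxicity measure; curves fit bidirectionally vs DMSO control.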

Read-out in experiment [11]: Monokine induced gamma interferon (MIG), CXCL9 (gene 4283)
The experiment can be described thus: BSK_hDFCGF_MIG: BioMAP Diversity Plus: hDFCGF Assay for Monokine induced gamma interferon (MIG) Biomarker Activity (AID 2283063). Conditions: primary human foreskin fibroblasts; actives raise or lower the signal. An outline of the steps:
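Fibroblasts (human foreskin, primary) dosed, 24 h, MIG by ELISA; fit bidirectional vs DMSO.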

Read-out in experiment [12]: Vascular cell adhesion molecule 1 (VCAM1), VCAM1 (gene 7412)
The experiment can be described thus: BSK_hDFCGF_VCAM1: BioMAP Diversity Plus: hDFCGF Assay for Vascular cell adhesion molecule 1 (VCAM1) Biomarker Activity (AID 2283065).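 For AC50: VCAM-1 protein level quantified by ELISA after 24 h chemical exposure.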 Conditions: primary human foreskin fibroblasts; actives raise or lower the signal. In outline:
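ELISA read-out of VCAM-1 on human skin fibroblasts, 24 h post-dose; gain or loss of signal fitted bidirectionally against DMSO baseline.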

Read-out in experiment [13]: Plasminogen activator inhibitor-1 (PAI1), SERPINE1 (gene 5054)
Description: BSK_hDFCGF_PAI1: BioMAP Diversity Plus: hDFCGF Assay for Plasminogen activator inhibitor-1 (PAI1) Biomarker Activity (AID 2283066). Conditions: primary human foreskin fibroblasts; actives raise or lower the signal. In outline: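 Human foreskin fibroblast primary cells, 24 h chemical exposure; PAI-1 measured by ELISA. Bidirectional fitting relative to DMSO; parallel cultures stained with SRB for total protein to flag overt cytotoxicity.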

Read-out in experiment [14]: Intercellular Adhesion Molecule 1 (ICAM1), ICAM1 (gene 3383)
The experiment can be described thus: BSK_KF3CT_ICAM1: BioMAP Diversity Plus: KF3CT Assay for Intercellular Adhesion Molecule 1 (ICAM1) Biomarker Activity (AID 2283067). As to conditions: primary human keratinocytes with fibroblasts; actives raise or lower the signal. In outline:
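ELISA readout of ICAM-1; KF3CT human skin co-culture (keratinocytes + foreskin fibroblasts), 24 h post-dose; gain/loss fit vs DMSO baseline.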

Read-out in experiment [15]: Interferon-gamma inducible Protein 10 (IP10), CXCL10 (gene 3627)
The experiment can be described thus: BSK_KF3CT_IP10: BioMAP Diversity Plus: KF3CT Assay for Interferon-gamma inducible Protein 10 (IP10) Biomarker Activity (AID 2283068). As to conditions: primary human keratinocytes with fibroblasts; actives raise or lower the signal. In outline: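 Signal is secreted/surface IP-10 by ELISA in a human primary skin co-culture of keratinocytes and foreskin fibroblasts, taken 24 h post-dosing; DMSO served as negative control.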

Experiment [16] can be described thus: BSK_KF3CT_SRB: Viability Assessment in the BioMAP Diversity Plus: KF3CT Assay (AID 2283069).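 Note: total protein by sulforhodamine B staining as a cytotoxicity measure; read 24 h after compound addition.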 Conditions: primary human keratinocytes with fibroblasts. An outline of the steps:
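Human primary keratinocyte plus foreskin fibroblast co-culture exposed to chemicals for 24 h. Total protein measured by 0.1% sulforhodamine B staining after 10% TCA fixation, read at 560 nm; bidirectional fitting versus DMSO baseline.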

Read-out in experiment [17]: Interleukin-1 alpha (IL1a), IL1A (gene 3552)
Description: BSK_KF3CT_IL1a: BioMAP Diversity Plus: KF3CT Assay for Interleukin-1 alpha (IL1a) Biomarker Activity (AID 2283070). As to conditions: primary human keratinocytes with fibroblasts; actives raise or lower the signal. In outline:
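Human keratinocyte plus foreskin fibroblast primary co-culture, sampled 24 h after chemical dosing. IL-1a measured by ELISA; responses fitted bidirectionally against DMSO baseline (negative control), so gain or loss of signal both count.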

Read-out in experiment [18]: Matrix Metallopeptidase 1 (MMP1), MMP1 (gene 4312)
The experiment can be described thus: BSK_hDFCGF_MMP1: BioMAP Diversity Plus: hDFCGF Assay for Matrix Metallopeptidase 1 (MMP1) Biomarker Activity (AID 2283064). Conditions: primary human foreskin fibroblasts; actives raise or lower the signal. In outline:
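Primary human foreskin fibroblasts in the hDFCGF system were dosed with test chemical, and MMP1 was measured by ELISA 24 h later. Values come from bidirectional curve fitting against the DMSO baseline.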

Read-out in experiment [19]: TIMP metallopeptidase inhibitor 1 (TIMP1), TIMP1 (gene 7076)
Description: BSK_hDFCGF_TIMP1: BioMAP Diversity Plus: hDFCGF Assay for TIMP metallopeptidase inhibitor 1 (TIMP1) Biomarker Activity (AID 2283062). Conditions: primary human foreskin fibroblasts; actives raise or lower the signal. An outline of the steps:
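ELISA readout of TIMP-1 from human dermal foreskin fibroblast cultures 24 h post-dosing. Curves were fitted in both directions against DMSO baseline, with SRB total-protein staining in parallel cultures as a cytotoxicity check.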

One may read the AC50 as the midpoint of the concentration-response curve, whichever way the signal moves. As for `C#CC(C)(C)NC(=O)c1cc(Cl)cc(Cl)c1`, the result in experiment [1], in experiment [2], in [4], in experiment [5], in [7] and in experiment [8] was inactive. Further, the outcome in [9], in experiment [10], in experiment [11], in experiment [12], in experiment [13] and in [14] was inactive. Moreover, the outcome in [15], in [16] and in experiment [17] was inactive. The results for the AC50 in experiment [3] and in [6] were 4.25 µM (active) and 2.72 µM (active), respectively.
As for `CCOP(=S)(OCC)Oc1ccc([N+](=O)[O-])cc1`, the AC50 in [1] was 15.4 µM (active); in experiment [3] it was 20 µM (active); in experiment [8] it was 14.2 µM (active); in [9], 9.79 µM (active); in experiment [12] it was 20 µM (active); in experiment [13] it was 20 µM (active). In [15], the AC50 was 32.7 µM (active). In addition, the result in experiment [2], in experiment [4], in experiment [5], in experiment [6], in experiment [7] and in experiment [10] was inactive. Besides, the result in experiment [11], in experiment [14], in experiment [16] and in experiment [17] was inactive.
For the compound `Nc1nc(N)nc(NC2CC2)n1`, the result in experiment [1], in experiment [2], in experiment [3], in experiment [4], in [5] and in [6] was inactive. The outcome in [7], in experiment [8], in experiment [9], in experiment [10], in experiment [11] and in [18] was inactive. In addition, the outcome in [12], in experiment [13], in experiment [14], in [15], in [16] and in experiment [17] was inactive.
Consider `C[Si](Cn1cncn1)(c1ccc(F)cc1)c1ccc(F)cc1`, for which, in experiment [1], the AC50 is 7.8 µM (active). Besides, the outcome in experiment [2], in [3], in experiment [4], in experiment [5], in experiment [6] and in experiment [7] was inactive. Also, the result in [8], in [9], in experiment [10], in experiment [19], in [11] and in [12] was inactive. Also, the result in experiment [13], in experiment [14], in [15], in experiment [16] and in experiment [17] was inactive.
As to `S=C1NCCN1`, the result in experiment [1], in experiment [2], in [3], in [4], in [5] and in experiment [6] was inactive. Further, the result in experiment [7], in [8], in [9], in experiment [10], in [11] and in experiment [12] was inactive. Further, the result in experiment [13], in experiment [14], in experiment [15], in experiment [16] and in experiment [17] was inactive.
As to `COc1cccc(C(=O)NN(C(=O)c2cc(C)cc(C)c2)C(C)(C)C)c1C`, the result in experiment [1], in experiment [2], in experiment [3], in [4], in experiment [5] and in experiment [6] was inactive. In addition, the outcome in experiment [7], in experiment [8], in [9], in experiment [10], in [19] and in [11] was inactive. For the same compound, the result in experiment [12], in experiment [13], in experiment [14], in experiment [15], in [16] and in experiment [17] was inactive.
